# Assay results from the supplement of paper PMC9446081.
# The campaign covered roughly 39,000 compounds. About 220 (0.56%) showed activity. This excerpt belongs to a sample that is enriched for actives. Unmarked numbers belong to inactive results.
# Tested on: Escherichia coli K-12 BW25113
# Assay: relative growth (OD600 normalised to plate interquartile mean) (fraction); higher = less growth inhibition, active = 0.2 or less
# Settings: 50 µM; LB; incubation time: overnight (16-24 h)
# 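Further: Wild-type cells incubated without shaking, value is the mean of two biological replicates.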
row,Structure (SMILES),relative growth
1,Cl.N=C(N)n1cccn1,0.042 (active)
2,C[C@H]1CCCCO[C@H](CN(C)C(=O)Nc2ccccc2)[C@@H](C)CN([C@@H](C)CO)C(=O)c2cc(NS(=O)(=O)c3cccs3)ccc2O1,1.02
3,CC[C@H]1OC(=O)C[C@@H](O)[C@H](C)[C@@H](O[C@@H]2O[C@H](C)C[C@H](N(C)C)[C@H]2O)[C@@H](CC=O)C[C@@H](C)C(=O)/C=C/[C@]2(C)O[C@H]2[C@@H]1C,0.149 (active)
4,CN(C)CC(=O)N[C@@H]1CC[C@@H](CC(=O)O)O[C@@H]1CO,0.983
5,C[C@H](CO)N1C[C@H](C)[C@@H](CN(C)S(C)(=O)=O)OCc2cnnn2CCCC1=O,1.07
6,Nc1cc[nH]c(=O)n1,0.997
7,CN(C)c1cc(NC(=O)CNC(C)(C)C)c(O)c2c1C[C@H]1C[C@H]3[C@H](N(C)C)C(=O)[C@@H](C(N)=O)C(=O)[C@@]3(O)C(=O)[C@H]1C2=O,1.01
8,Cc1noc(C)c1NC(=O)N(C)C[C@H]1Oc2ccc(NS(=O)(=O)c3c(C)noc3C)cc2CC(=O)N([C@@H](C)CO)C[C@@H]1C,0.985
9,Cc1noc(C)c1NC(=O)N(C)C[C@H]1Oc2ccc(NC(=O)Nc3ccc(C(F)(F)F)cc3)cc2CC(=O)N([C@H](C)CO)C[C@H]1C,0.935
10,C[C@H]1CN([C@@H](C)CO)C(=O)Cc2cc(NC(=O)CCCCCC(=O)Nc3ccccc3N)ccc2O[C@H]1CN(C)C(=O)Nc1ccc(C(F)(F)F)cc1,0.958
11,COC[C@H](C)N1C[C@H](C)[C@@H](CN(C)Cc2ccc(Oc3ccccc3)cc2)Oc2c(NC(=O)c3ccncc3)cccc2C1=O,1
12,CC(C)[C@@H](CC[C@@H](C)[C@H]1CC[C@H]2[C@@H]3[C@H](O)C[C@H]4C[C@@H](NCCCNCCCCN)CC[C@]4(C)[C@H]3CC[C@]12C)OS(=O)(=O)O,0.137 (active)
13,O=c1[nH]c(=O)n([C@H]2C[C@H](O)[C@@H](CO)O2)cc1CO,1.04
14,CC1(C)S[C@H]2[C@@H](NC(=O)[C@@H](NC(=O)N3CCN(S(C)(=O)=O)C3=O)c3ccccc3)C(=O)N2[C@@H]1C(=O)O,0.237
15,COc1ccc(S(=O)(=O)Nc2ccc3c(c2)C(=O)N([C@H](C)CO)C[C@@H](C)[C@@H](CN(C)C(=O)Nc2c(C)noc2C)O3)cc1,1
16,CCn1cc(C(=O)O)c(=O)c2cc(F)c(N3CCNCC3)cc21,0.0456 (active)
17,C[C@H](CO)N1C[C@H](C)[C@@H](CN(C)C)Oc2ccc(NS(C)(=O)=O)cc2CC1=O,0.983
18,C[C@H](O)C#Cc1ccc2c(c1)O[C@H](CN(C)C(=O)Cc1ccccn1)[C@H](C)CN([C@@H](C)CO)S2(=O)=O,1.01
19,C[C@H](CO)N1C[C@H](C)[C@H](CN(C)C(=O)Nc2cccc3ccccc23)Oc2ncc(C#Cc3ccccc3)cc2C1=O,0.961
20,C[C@@H]1CN([C@H](C)CO)S(=O)(=O)c2ccc(-c3cncnc3)cc2O[C@H]1CN(C)C(=O)Cc1cccnc1,0.98
21,CN(C)CC(=O)N[C@@H]1C=C[C@H](CC(=O)NCCN2CCCCC2)O[C@@H]1CO,0.999
22,CC1=C(/C=C/C(C)=C/C=C/C(C)=C/C(=O)O)C(C)(C)CCC1,0.987
23,CC(=O)OCC1=C(C(=O)[O-])N2C(=O)C(NC(=O)Cc3cccs3)C2SC1.[Na+] (centres undefined),0.0435 (active)
24,CC[C@H]1OC(=O)C[C@@H](O)[C@H](C)[C@@H](O[C@@H]2O[C@H](C)[C@@H](O[C@H]3C[C@@](C)(O)[C@@H](O)[C@H](C)O3)[C@H](N(C)C)[C@H]2O)[C@@H](CC=O)C[C@@H](C)C(=O)/C=C/C(C)=C/[C@@H]1CO[C@@H]1O[C@H](C)[C@@H](O)[C@@H](OC)[C@H]1OC,0.971
